PubChem BioAssay (EPA / NIEHS)
Records with an inconclusive call do not appear. The source made the active and inactive calls. How the source made its calls: active means hit-call score of the fitted dose curve at least 0.9, where 1 is the maximum; inconclusive means response in the unintended direction; inactive means score below 0.9.

How the values were obtained:
[1] = Tanguay_ZF_120hpf_MORT_legacy: (Legacy) Oregon State University Tanguay Lab 120 Hour Post-fertilization zebrafish Assay for Mortality (AID 2283633)
How it was run: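 Dechorionated Tropical 5D wild-type zebrafish embryos, one per well from 6 hpf, were statically exposed at 28C in the dark until 120 hpf (0.64% DMSO final). Mortality was scored as present/absent by brightfield microscopy, fitted positively versus DMSO.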

[2] = Tanguay_ZF_120hpf_YSE_legacy: (Legacy) Oregon State University Tanguay Lab 120 Hour Post-fertilization zebrafish Assay for Yolk Sac Edema (AID 2283634);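 on AC50: actives raise the incidence of yolk sac edema above the DMSO baseline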
How it was run: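 Tropical 5D wild-type embryos, dechorionated with pronase at 4 hpf, were exposed singly from 6 hpf to 120 hpf under static, sealed, dark conditions at 28C with 0.64% DMSO final. Yolk sac edema was scored present/absent by brightfield microscopy.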

[3] = Tanguay_ZF_120hpf_AXIS_legacy: (Legacy) Oregon State University Tanguay Lab 120 Hour Post-fertilization zebrafish Assay for Body Axis Malformation (AID 2283635);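 on AC50: potency for an increased fraction of larvae scored with body axis malformation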
How it was run: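 Tropical 5D wild-type zebrafish embryos, dechorionated with pronase at 4 hpf, were placed singly in wells at 6 hpf and exposed statically to test chemical (0.64% DMSO final) at 28C until 120 hpf, then scored by brightfield for body axis defects.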

[4] = Tanguay_ZF_120hpf_EYE_legacy: (Legacy) Oregon State University Tanguay Lab 120 Hour Post-fertilization zebrafish Assay for Eye Malformation (AID 2283636);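 further: binary presence or absence of eye malformation scored by brightfield in 120 hpf larvae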
How it was run: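 Binary brightfield scoring of eye defects at 120 hpf after static exposure from 6 hpf of single pronase-dechorionated wild-type embryos (28C, 0.64% DMSO). Non-mortality endpoints omitted where embryos died; fit vs DMSO.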

[5] = Tanguay_ZF_120hpf_SNOU_legacy: (Legacy) Oregon State University Tanguay Lab 120 Hour Post-fertilization zebrafish Assay for Snout Malformation (AID 2283637)
How it was run: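 Binary snout-malformation call at 120 hpf in wild-type 5D embryos, chorion removed by pronase, under static exposure from 6 hpf at 28C (0.64% DMSO). Embryos dying by 24 or 120 hpf excluded.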

[6] = Tanguay_ZF_120hpf_JAW_legacy: (Legacy) Oregon State University Tanguay Lab 120 Hour Post-fertilization zebrafish Assay for Jaw Malformation (AID 2283638);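 on AC50: active means more embryos with jaw malformation than DMSO controls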
How it was run: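 Tropical 5D wild-type embryos, dechorionated with pronase at 4 hpf, were placed singly per well at 6 hpf and statically exposed at 28C until 120 hpf (0.64% DMSO final). Jaw malformation scored as present/absent by brightfield microscopy at 120 hpf, analyzed relative to DMSO.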

[7] = Tanguay_ZF_120hpf_OTIC_legacy: (Legacy) Oregon State University Tanguay Lab 120 Hour Post-fertilization zebrafish Assay for Otic Vesicle Malformation (AID 2283639)
How it was run: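 Binary scoring of otic vesicle defects at 120 hpf in zebrafish (Tropical 5D) held under static exposure at 28C, sealed and shaded, with final DMSO 0.64%. Embryos dying by 24 or 120 hpf excluded; fitted positively against DMSO.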

[8] = Tanguay_ZF_120hpf_PE_legacy: (Legacy) Oregon State University Tanguay Lab 120 Hour Post-fertilization zebrafish Assay for Pericardial Edema (AID 2283640);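 on AC50: potency for increased incidence of pericardial edema versus DMSO baseline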
How it was run: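 Tropical 5D wild-type zebrafish embryos were exposed statically to 120 hpf at 28C, sealed and foil-covered, in 0.64% DMSO final. Pericardial edema was scored present/absent by brightfield microscopy; dead embryos were not scored.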

[9] = Tanguay_ZF_120hpf_BRAI_legacy: (Legacy) Oregon State University Tanguay Lab 120 Hour Post-fertilization zebrafish Assay for Brain Malformation (AID 2283641)
How it was run: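 Tropical 5D wild-type zebrafish embryos were exposed statically in sealed, foil-covered plates at 28C until 120 hpf, with 0.64% (vol/vol) final DMSO. Brain malformation was scored present/absent by brightfield microscopy, relative to DMSO baseline.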

[10] = Tanguay_ZF_120hpf_SOMI_legacy: (Legacy) Oregon State University Tanguay Lab 120 Hour Post-fertilization zebrafish Assay for Somite Malformation (AID 2283647)
How it was run: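 Tropical 5D wild-type zebrafish embryos, dechorionated with pronase at 4 hpf, were placed singly at 6 hpf and statically exposed until 120 hpf at 28C in 0.64% DMSO. Somite malformation was scored present/absent by brightfield microscopy versus DMSO.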

[11] = Tanguay_ZF_120hpf_CFIN_legacy: (Legacy) Oregon State University Tanguay Lab 120 Hour Post-fertilization zebrafish Assay for Caudal Fin Malformation (AID 2283649)
How it was run: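 Tropical 5D wild-type embryos, dechorionated with pronase at 4 hpf, were placed singly in wells at 6 hpf and statically exposed to compound at 28C until 120 hpf (0.64% DMSO). Caudal fin malformation was scored present/absent by brightfield microscopy.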

[12] = Tanguay_ZF_120hpf_CIRC_legacy: (Legacy) Oregon State University Tanguay Lab 120 Hour Post-fertilization zebrafish Assay for Circulatory Malformation (AID 2283651)
How it was run: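 Binary circulatory malformation call at 120 hpf by brightfield imaging of zebrafish larvae; chorion removed at 4 hpf, static exposure from 6 hpf in sealed dark plates at 28C, final DMSO 0.64%; non-mortality endpoints skipped if embryo died.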

[13] = Tanguay_ZF_120hpf_SWIM_legacy: (Legacy) Oregon State University Tanguay Lab 120 Hour Post-fertilization zebrafish Assay for Swim Bladder Malformation (AID 2283654);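 further: swim bladder malformation in each larva scored yes or no under brightfield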
How it was run: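 Scoring is binary for swim bladder defects at 120 hpf, by brightfield inspection of zebrafish larvae. Embryos were exposed singly from 6 hpf after pronase dechorionation, at 28C with 0.64% DMSO; mortality excluded scoring.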

[14] = Tanguay_ZF_120hpf_NC_legacy: (Legacy) Oregon State University Tanguay Lab 120 Hour Post-fertilization zebrafish Assay for Notochord and Tail Malformation (AID 2283656)
How it was run: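 Binary scoring of notochord distortion by brightfield microscopy; embryos dying were not scored. Wild-type Tropical 5D embryos, chorion removed, exposed singly and statically from 6 to 120 hpf, 28C, sealed, 0.64% DMSO.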

[15] = Tanguay_ZF_120hpf_PFIN_legacy: (Legacy) Oregon State University Tanguay Lab 120 Hour Post-fertilization zebrafish Assay for Pectoral Fin Malformation (AID 2283648);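 further: each larva judged yes or no for fin defect by brightfield with dead larvae skipped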
How it was run: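 Pectoral fin malformation was recorded as a binary endpoint at 120 hpf in wild-type Tropical 5D larvae, which had been dechorionated and exposed statically from 6 hpf at 28C in 0.64% DMSO. Dead embryos were excluded.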

[16] = Tanguay_ZF_120hpf_TRUN_legacy: (Legacy) Oregon State University Tanguay Lab 120 Hour Post-fertilization zebrafish Assay for Truncated Body (AID 2283655)
How it was run: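 Tropical 5D wild-type embryos, dechorionated with pronase at 4 hpf, were placed singly in wells at 6 hpf and statically exposed at 28C until 120 hpf, final DMSO 0.64%. Truncated body was scored present/absent by brightfield microscopy.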

Measured: AC50

c1ccc2c(c1)Nc1ccccc1S2
not listed: [15] | [16]
inactive: all other assays above

CC(Cc1ccc(OCC(=O)O)cc1)NCC(O)c1csc(C(F)(F)F)n1 (centres undefined)
inactive: all assays above

O=P1(N(CCCl)CCCl)NCCCO1 (centres undefined)
inactive: all assays above

c1cc2c3c(cccc3c1)CC2
not listed: [16]
inactive: all other assays above

Cc1ccc([N+](=O)[O-])cc1C
not listed: [10] | [11] | [13]
inactive: all other assays above

CCC1(c2ccccc2)C(=O)N=C(O)NC1=O (centres undefined)
inactive: all assays above

O=C(O)C1C(C(=O)O)C2(Cl)C(Cl)=C(Cl)C1(Cl)C2(Cl)Cl (centres undefined)
inactive: all assays above

CCC(C)(C)c1ccc(O)cc1
inactive: [1] | [12]
active: [2] 51.1 µM | [3] 19 µM | [4] 22.3 µM | [5] 52.7 µM | [6] 14.7 µM | [7] 48.4 µM | [8] 44.5 µM | [9] 48.1 µM | [10] 36.6 µM | [15] 22.2 µM | [11] 48.8 µM | [13] 47.2 µM | [16] 31.6 µM | [14] 47.9 µM

O=[N+]([O-])c1ccc(Cl)c(Cl)c1
not listed: [13]
inactive: all other assays above

O=[N+]([O-])c1ccccc1
not listed: [14]
inactive: all other assays above

Nc1ccc2ccccc2c1
active: [2] 34.8 µM | [3] 33.4 µM | [4] 47.7 µM | [5] 33.9 µM | [6] 34.9 µM | [8] 42 µM | [9] 202 µM
inactive: all other assays above

CCCCc1ccccc1
not listed: [14]
inactive: all other assays above

CSC(C)(C)C=NO
inactive: all assays above

COCCOCCO
not listed: [15]
inactive: all other assays above

CCOS(=O)(=O)OCC
inactive: all assays above

c1ccc(OP(Oc2ccccc2)Oc2ccccc2)cc1
inactive: all assays above

O=C(O)C(Cl)Cl
inactive: all assays above

OCC1CO1 (centres undefined)
not listed: [13] | [14]
inactive: all other assays above

CCOP(=S)(OCC)SCSCC
inactive: all assays above

ClC1=C(Cl)C2(Cl)C3C(Cl)C(Cl)CC3C1(Cl)C2(Cl)Cl (centres undefined)
not listed: [12] | [14] | [15] | [16]
inactive: all other assays above
